PG9 Ab binder: PG9 antibody binding by small molecule. TR-FRET gp120-PG9 antibody binding. inhibition, % at 6.7 µM. 0.43% of 360,000 active; in the data active = inhibition above about 8.5%
RAM network inh: blocks the yeast RAM network | S. cerevisiae dse1pr::URA3 reporter, 5-FOA growth OD615, 2 d; analog-sensitive cbk1-as2 kinase mutant strain | inhibition, % at 50 µM | 1.8% of 190,000 active | AID 868;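 active = inhibition above a set limit, 3 SD over mean compound inhibition, cut at about 8.4% in these data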;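 also: 0% = DMSO-only wells with no growth and 100% = 10 µM 1-NA-PP1 full growth; inhibition rescues growth on 5-FOA so higher OD means more RAM inhibition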
EP2 antag: blocks the human prostaglandin E2 receptor EP2; inhibition, % at 25 µM; P43116; 0.52% of 260,000 active; AID 1422; C6 glioma cells expressing human EP2, cAMP TR-FRET; cells stimulated with saturating PGE2;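 active = percent inhibition above 40 after rounding to a whole number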;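 also: rat C6 glioma host cells with rolipram phosphodiesterase inhibitor present; the protocol text gives 20 µM as final concentration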
EP2 mod: EP2 receptor (human) modulation | P43116 | AID 940 | 0.83% of 260,000 active | induction, % at 25 µM | EP2-expressing cells, cAMP HTRF FRET, PGE2 co-stimulation;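 active = compounds whose cAMP rise, as percent of the full-agonist control response, exceeds 60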;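 also: rat C6 glioma line stably carrying human EP2 under a CMV promoter; the protocol text gives 20 µM as final concentration; 100% = response of wells given 1 µM PGE2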
Rev-erbA mod: modulators of human Rev-erb alpha DNA binding. P20393. Rev-erbα–FITC-DNA binding, fluorescence polarization, 90 min. 0.79% of 370,000 active. AID 1259318. activity, % at 10 µM;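 active = activity above about 14%, limit read from the data; passing the limit was not always enough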;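 also: 0% = DMSO wells with 35 nM protein and 100% = DMSO wells with 750 nM protein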
Target sequence (P20393 whole entry, looked up): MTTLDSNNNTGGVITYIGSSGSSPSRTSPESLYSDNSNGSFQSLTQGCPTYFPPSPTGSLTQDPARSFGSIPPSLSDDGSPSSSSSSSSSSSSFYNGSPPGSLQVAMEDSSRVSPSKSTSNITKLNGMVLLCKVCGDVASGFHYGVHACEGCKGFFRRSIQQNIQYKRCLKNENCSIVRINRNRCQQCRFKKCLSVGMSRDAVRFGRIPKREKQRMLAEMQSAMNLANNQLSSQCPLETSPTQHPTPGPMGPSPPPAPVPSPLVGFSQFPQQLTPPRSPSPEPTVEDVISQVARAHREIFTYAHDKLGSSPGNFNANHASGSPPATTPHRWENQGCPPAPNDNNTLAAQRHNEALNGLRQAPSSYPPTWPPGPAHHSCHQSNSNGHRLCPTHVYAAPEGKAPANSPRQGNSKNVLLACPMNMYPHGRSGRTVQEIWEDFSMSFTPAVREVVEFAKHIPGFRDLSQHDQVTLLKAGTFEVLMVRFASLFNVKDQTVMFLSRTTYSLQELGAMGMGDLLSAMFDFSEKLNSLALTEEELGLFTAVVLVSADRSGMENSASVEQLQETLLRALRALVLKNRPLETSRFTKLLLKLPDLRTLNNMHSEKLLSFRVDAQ
SKN-1 inh: blocks SKN-1 activity in C. elegans; C. elegans VP596 Pgst-4::GFP/RFP ratio, acrylamide-induced, 24 h; inhibition, % at 21.8 µM; 0.49% of 360,000 active; AID 624304;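 active = interference check ratio from 0.5 to 1.5 plus GFP to RFP signal ratio inhibition reaching or exceeding a fixed threshold, cut at about 30% in these data, passing the limit was not always enough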
PG9 bind confirm: PG9 antibody binding, confirmed; TR-FRET PG9 antibody binding, biochemical; inhibition, % at 6.7 µM; shares compounds with PG9 Ab binder; 90% of 1,500 active; AID 651571; in the data active = inhibition above about 9%
PGV04 Ab binding: binds control antibody PGV04 in PG9 binder counter-screen | shares compounds with PG9 Ab binder | TR-FRET PGV04 antibody-gp120 binding, biochemical | inhibition, % at 6.7 µM | 95% of 1,500 active; in the data active = inhibition above about 9.5%
PG9 bind DR: PG9 antibody binding, dose response; shares compounds with PG9 Ab binder; TR-FRET PG9 antibody-gp120 binding inhibition; AID 651848; 95 tested, under 10 active; IC50, µM; in the data active = IC50 below about 10 µM
PGV04 binding DR: binds control antibody PGV04 in PG9 counter-screen; shares compounds with PG9 Ab binder; TR-FRET binding to control antibody PGV04; IC50, µM; 20% of 95 active; AID 651937
PG126 DR counter: binds control antibody PG126 in PG9 counter-screen; IC50, µM; shares compounds with PG9 Ab binder; 20% of 95 active; AID 651939; TR-FRET binding to antibody PG126, counterscreen
* marks the source's active call; other numbers are inactive results; i = inactive; nt = not tested or not shown. An excerpt weighted towards active compounds, which were near 2.9% of everything screened. Rule as the data show it, unless noted: active = IC50 below about 9 µM; inactive = the rest.

SMILES | PG9 Ab binder | RAM network inh | EP2 antag | EP2 mod | Rev-erbA mod | SKN-1 inh | PG9 bind confirm | PGV04 Ab binding | others
CC(C)N(CCNC(=O)COc1ccc2oc3c(c2c1)CCCC3)C(C)C | 2 | nt | nt | nt | -3 | -12 | nt | nt
Cc1c(Br)c(O)c(Br)c2sc(=O)oc12 | 18* | nt | 10 | -40 | -3 | -7 | 11* | 21*
O=C(O)c1cc(-c2ccc(Br)s2)nc2ccccc12 | 17* | nt | nt | nt | -6 | 1 | 25* | 68*
CCCc1nc2ccccc2c(=O)[nH]1 | nt | nt | 14 | 7 | nt | nt | nt | nt
COC(=O)c1c(NC(=O)c2ccoc2C)sc2c1CCC2 | 2 | 7 | 13 | 40 | 3 | 12 | nt | nt
O=C(Cn1nnc(-c2cccnc2)n1)Nc1ccc2c(c1)OCO2 | nt | nt | 13 | -9 | nt | nt | nt | nt
O=C(C1=C(O)C(=O)N(CCN2CCOCC2)C1c1cccc(Br)c1)c1cc2ccccc2o1 (stereo not drawn) | 23* | nt | nt | nt | -2 | 22 | 34* | 43*
Cc1ccc2c(c1)C=CC(C#N)N2C(=O)c1ccccc1 (stereo not drawn) | 0 | 0 | 7 | 34 | -1 | 4 | nt | nt
CCCCC[C@@H]1CCCCC[C@H](O)C[C@@H](O)[C@@H](O)/C=C/C(=O)O1 | 0 | nt | nt | nt | 12 | 11 | nt | nt
CC1(C)OC2OC(C(=O)NCC(N)=O)C3OC(C)(C)OC3C2O1 (stereo not drawn) | nt | nt | 12 | 1 | nt | nt | nt | nt
Nc1cc(=O)[nH]c(SCC(=O)Nc2cc(S(=O)(=O)N3CCCCCC3)ccc2Cl)n1 | 3 | nt | nt | nt | -8 | 5 | nt | nt
CCCSc1ccc2nc(NC(=O)OC)[nH]c2c1 | 12* | 2 | 21 | -33 | 10 | -8 | 25* | 36*
CSc1nsc(SCC(=O)Nc2nc3ccc(C)cc3s2)n1 | 10* | 4 | 11 | 11 | -5 | 2 | 14* | 18*
CN(C)CCN1C(=O)C(O)=C(C(=O)c2cc3ccccc3o2)C1c1cccc(Br)c1 (stereo not drawn) | 31* | 0 | 27 | 46 | 6 | 0 | 38* | 47*
O=C(COC(=O)c1cn(-c2ccccc2)nc1-c1ccccc1)Nc1ncc(Cl)cc1Cl | 15* | nt | 5 | 9 | 8 | 14 | 22* | 33*
O=C(NCc1ccc2c(c1)OCO2)C(=O)Nc1cccc(F)c1 | nt | nt | 6 | -34 | nt | nt | nt | nt
Cc1cc(NC(=O)CSc2nc(-c3cccs3)cc(C(F)(F)F)n2)no1 | 24* | 3 | 15 | -10 | 10 | -4 | 34* | 43*
COc1cc2c3cc1Oc1cc(ccc1O)C[C@@H]1c4c(cc(OC)c(O)c4Oc4ccc(cc4)C[C@@H]3N(C)CC2)CC[N+]1(C)C | nt | nt | 4 | 3 | -1 | nt | nt | nt
CC1CC1C(=O)OCC(=O)Nc1cccc(Br)c1 (stereo not drawn) | 1 | nt | nt | nt | -3 | 18 | nt | nt
CCn1c(SCC(=O)Nc2nc3ccccc3s2)nnc1-c1ccc(Br)cc1 | 21* | 5 | 8 | -3 | -1 | 11 | 23* | 35*
CC(=O)c1ccc(NS(=O)(=O)c2ccc(C)cc2)cc1 | 3 | 0 | 7 | 27 | -3 | -9 | nt | nt
Cc1ccc(C(=O)Nc2cccc(C(F)(F)F)c2)cc1NC(=O)c1ccno1 | 0 | nt | 8 | 5 | 3 | 14 | nt | nt
CCOC(=O)/C(C#N)=C1/C=C(C)NC(c2ccccc2O)=N1 | 24* | 7 | 11 | 34 | 1 | 0 | 27* | 34*
Cc1ccc(NC(=O)Cn2c(=O)c3cccn3c3ccccc32)cc1 | 21* | nt | nt | nt | 11 | 19 | 19* | 27*
CCOc1ccc(C(=O)Nc2ccc(NC(=O)c3ccco3)c(Cl)c2)cc1Br | 36* | 3 | 8 | 3 | 11 | 6 | 32* | 44*
SMILES | PG9 Ab binder | RAM network inh | EP2 antag | EP2 mod | Rev-erbA mod | SKN-1 inh | PG9 bind confirm | PGV04 Ab binding | others
O=C1C=Cc2cccc3ccc(O)c1c23 | 16* | nt | nt | nt | -6 | 11 | 20* | 26*
COc1ccc(Cn2c(=S)[nH]c3cc(C(=O)N4CCN(c5ccccc5)CC4)ccc3c2=O)cc1 | 1 | nt | nt | nt | 0 | 16 | nt | nt
COc1ccc(C2/C(=C(/O)c3ccccc3)C(=O)C(=O)N2CCCN2CCOCC2)cc1 (stereo not drawn) | -1 | nt | nt | nt | -9 | 16 | nt | nt
COc1ccc(-n2nc(C(=O)NCC(=O)N3CCN(c4ccccn4)CC3)c3ccccc3c2=O)c(OC)c1 | -1 | nt | nt | nt | -3 | -2 | nt | nt
CC(=O)c1ccc(NC(=O)COc2ccccc2C(=O)Nc2ccc(C)cn2)cc1 | 26* | 3 | 10 | -1 | 13 | -3 | 28* | 42*
CC(=O)c1cn(CC(=O)Nc2ccc(C)cc2)c2ccccc12 | 17* | 6 | 11 | -50 | 13 | 8 | 24* | 32*
COCC(C)NC(=O)CCCSc1nc(-c2ccco2)cc(C(F)(F)F)n1 (stereo not drawn) | nt | nt | 8 | -108 | nt | nt | nt | nt
COCC(=O)NC1CCN(CC(=O)Nc2ccc(C)cc2Br)CC1 | nt | nt | 10 | -36 | nt | nt | nt | nt
Cc1ccnc(N2CCC(C(=O)Nc3ccc4c(c3)CCC4)CC2)n1 | 37* | 2 | 8 | 2 | -1 | -19 | 44* | 61*
COc1ccc(NC(=O)c2oc3ccccc3c2NC(=O)C2CC2)cc1 | 12* | 0 | 7 | 26 | 18 | 11 | 9.0* | 9 | PG9 bind DR=>67;PGV04 binding DR=i;PG126 DR counter=i
O=C1C(=O)N(Cc2cccnc2)C(c2ccccn2)/C1=C(/O)c1ccc(Br)cc1 (stereo not drawn) | 11* | 2 | 12 | 22 | -3 | 13 | 18* | 23*
Cc1nc(NC(=O)CN2CCC(c3ccc(F)cc3)CC2)sc1C | nt | nt | nt | -84 | nt | nt | nt | nt
COc1ccc(C(=O)NCCN(C)C)c2nc3ccccc3cc12 | 23* | nt | nt | nt | 8 | 23 | 20* | 18* | PG9 bind DR=>67;PGV04 binding DR=>67;PG126 DR counter=>67
COc1ccccc1C1(O)CCN(CC(O)c2ccc3c(c2)OCCCO3)CC1 (stereo not drawn) | nt | nt | 7 | -33 | nt | nt | nt | nt
O=C(C1=C(O)C(=O)N(CCCN2CCOCC2)C1c1ccccn1)c1cc2ccccc2o1 (stereo not drawn) | 15* | 1 | 22 | 50 | -2 | 22 | 19* | 25*

Bioassay records: PubChem, several laboratories
